In PubChem BioAssay AID1851 (National Center for Advancing Translational Sciences (NCATS), 2009):
Screen size: about 16,000 compounds; about 5,800 (36%) were called active. Not shown: some 23% with an inconclusive outcome. The list shows a part of the results. Unmarked numbers belong to inactive results. Calls come from the whole dose curve; as a rule, active = well fitted curve in the direction sought with a large enough effect; inconclusive = small, poorly fitted or top-dose-only effect, or effect the other way; inactive = no such curve, though single readings can be large or run the other way.
% is set by controls: 0 for no effect and ±100 for the full control effect.

The compounds below were run against Cytochrome P450 2C19 (Homo sapiens) (UniProt P33261) (assay: Cytochrome panel assay with activity outcomes). Conditions: recombinant CYP, pro-luciferin dealkylation, luminescence, p450-cyp2c19; series mostly up to 57.1 µM; activity, negative = inhibition: at the top concentration.
Chain of Cytochrome P450 2C19 (Homo sapiens) (P33261 whole entry, looked up): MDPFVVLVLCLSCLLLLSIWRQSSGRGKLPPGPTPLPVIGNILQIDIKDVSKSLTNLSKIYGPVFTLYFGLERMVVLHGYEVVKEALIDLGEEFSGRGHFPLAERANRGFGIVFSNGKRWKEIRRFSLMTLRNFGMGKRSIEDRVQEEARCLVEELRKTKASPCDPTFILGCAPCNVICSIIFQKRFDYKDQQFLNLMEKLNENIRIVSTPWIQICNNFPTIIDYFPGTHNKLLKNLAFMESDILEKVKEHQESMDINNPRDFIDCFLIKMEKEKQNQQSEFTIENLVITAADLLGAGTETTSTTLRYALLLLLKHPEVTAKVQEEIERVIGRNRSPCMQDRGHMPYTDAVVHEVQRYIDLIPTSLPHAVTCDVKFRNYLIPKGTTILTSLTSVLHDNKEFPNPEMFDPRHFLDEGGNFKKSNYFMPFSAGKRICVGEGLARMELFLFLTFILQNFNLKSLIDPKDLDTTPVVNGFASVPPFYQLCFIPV
Experimental: The P450 gene superfamily is involved in the metabolism and clearance of xenobiotics. This assay used various human CYP P450 isozymes to measure the dealkylation of various pro-luciferin substrates to luciferin. The luciferin is then measured by luminescence after the addition of a luciferase detection reagent. Pro-luciferin substrate concentration in the assay was equal to its KM for its CYP P450 isozyme. Inhibitors and some substrates limit the production of luciferin, and decrease measured luminescence.
NCGC Assay Protocol Summary:
1, Reagent, 2 uL, Isozyme and Pro-Luciferin
2, Library compounds, 23 nl, 40 uM to 0.24 nM dilution series
3, Controls, 23 nl, Isozyme specific inhibitor
4, Reagent, 2 uL, NADPH regeneration solution
5, Incubation time, 60 min, Isozyme specific temperature
6, Reagent, 4ul, Detection reagent
7, Incubation time, 20 min, Isozyme specific temperature
8, Detection, 1 sec, ViewLux luminescent read
The luciferase-based P450-GloTM Screening Systems were obtained from Promega (Madison, WI) for CYP 1A2 (V9770), CYP 2C9 (V9790), CYP2 C19 (V9880), CYP 2D6 (V9890), and CYP 3A4 Luciferin-PPXE (V9910) and were adapted for 1,536-well microplates and an automated protocol. The control compounds furafylline for 1A2 (F124), sulfaphenazole for CYP 2C9 (S0758), ketoconazole for CYP 2C19 (K1003), quinidine for 2D6 (Q3625), and ketoconazole for 3A4 (K1003) were purchased from Sigma Aldrich (St. Louis, MO). Recombinant P450 enzymes were obtained from baculovirus constructs expressed in insect cells (BD/Gentest).
Medium-binding white solid Kalypsys plates used. Mixtures kept on ice. 1A2: 10 nM 1A2, 100 uM Luc-ME, 100 mM KPO4; 2C9: 10 nM 2C9, 100 uM Luc-H, 25 mM KPO4; 2C19: 5 nM 2C19, 10 uM Luc-H EGE, 50 mM KPO4; 2D6: 5 nM 2D6, 30 uM Luc-ME EGE, 100 mM KPO4; 3A4: 10 nM, 25 uM Luc-PPXE. All amounts are reflected in their final concentration, working concentration is 2x.
NADPH regeneration solution: 1.3 mM NADP+, 3.3 mM glucose-6-phosphate, 3.3 mM MgCl2, 0.4 U/mL glucose-6-phosphate dehydrogenase for all isozymes, 200 mM KPO4 for 3A4. Mixture prepared at RT but kept on ice during automated run.
RT incubation in auxilliary plate hotel for 1A2, 2D6, and 3A4; 37C for 2C9 and 2C19.
Keywords: P450, CYP1A2, CYP2C19, CYP2C9, CYP2D6, CYP3A4, Luciferase, MLSMR, MLSCN, NIH Roadmap, qHTS, NCGC
For ClC(Cl)(Cl)C(N1CCN(c2ccccc2)CC1)N1CCN(c2ccccc2)CC1, the “activity, negative = inhibition” value was 21% [at 11.4 µM]. With COCCn1c(=O)c(-c2cc(F)cc(F)c2)nc2cncnc21 the “activity, negative = inhibition” value was -22%. In the case of CCOC(=O)N1CCN(C(=O)CCn2nc(-c3ccccc3)ccc2=O)CC1, the “activity, negative = inhibition” value is reported as 31%. COc1ccc(-c2cc(CNC(C)=O)on2)cc1 was tested, and the “activity, negative = inhibition” value was -17.8%. N[C@@H](Cn1ccc(=O)n(Cc2ccccc2C(=O)O)c1=O)C(=O)O was tested, and the AC50 was 0.1 µM (active). In the case of O=C(O)[C@@H]1[C@@H]2C[C@H]3c4[nH]c5ccccc5c4CCN3C[C@@H]2CC[C@@H]1O, the AC50 is reported as “inactive”. For CCN1C(=O)[C@H]2[C@H]3[C@H](O)[C@H](O)C/C(=N/O[C@@H](C)c4cc(-c5c(C)cc(C)cc5C)no4)[C@@H]3CC[C@@H]2C1=O, the activity, negative = inhibition was -26.1% [at 11.4 µM]. Work on O=C(O)c1ccccc1C(=O)Nc1cc2c(cc1Br)-c1ccccc1C2=O yielded an activity, negative = inhibition of -19.4% [at 11.4 µM]. With O=C(N/N=C/c1ccco1)c1ccc(Br)o1 the “activity, negative = inhibition” value was -25.5%. In the case of Oc1ccc(-c2[nH]ncc2-c2ccc(Cl)cc2)c(O)c1, the AC50 is reported as 0.251 µM (active). With Cc1nn(Cc2ccc(Cl)cc2)c(C)c1NC(=O)CSc1nc2c(c(C(F)(F)F)n1)CCc1ccccc1-2 the AC50 was 2.82 µM (active). For CC(=O)c1ccc(N2CCC(c3cc(-c4ccc(Cl)cc4Cl)n[nH]3)CC2)c([N+](=O)[O-])c1, the AC50 was 0.282 µM (active). In the case of Cc1ccccc1C(=O)N1CCc2ccccc2C1, the AC50 is reported as 1.41 µM (active). For COc1cccc(Cn2c(=O)c(-c3cccs3)nc3cnc(N4CCN(C)CC4)nc32)c1, the “activity, negative = inhibition” value was -17.6%. With CCCc1cc2c(cc1NC(=O)c1ccccc1Cl)OCO2 the AC50 was 0.398 µM (active). COc1cccc(/C=N/NC(=O)c2c(-c3ccccc3)noc2C)c1 was tested, and the AC50 was 2 µM (active). Cc1ncn(-c2ccccc2O)c1C was tested, and the activity, negative = inhibition was -11% [at 11.4 µM]. With COc1cccc(-c2cc(C(F)(F)F)nc(N3CCN(c4ccccc4)CC3)n2)c1 the AC50 was 8.91 µM (active). In the case of Cc1ccc2nc(SCc3nc4c(cnn4-c4ccccc4)c(=O)[nH]3)[nH]c2c1, the AC50 is reported as 4.47 µM (active). COc1cccc(-c2cc(NCc3ccccc3)ncn2)c1 was tested, and the AC50 was 7.94 µM (active). With CC(C)[C@@H](OCc1ccccc1)[C@H](C)/C=N\OC[C@@H](O)[C@@H]1O[C@@H]2OC(C)(C)O[C@@H]2[C@H]1O the “activity, negative = inhibition” value was -18.3% [at 11.4 µM]. For CCN(CC)C(=O)CSc1nc(O)cc(=O)n1CC, the “activity, negative = inhibition” value was -28.8%. COCC(=O)N1CCC2(CC1)CCN(c1ccccn1)CC2 was tested, and the “activity, negative = inhibition” value was -28.4%. With CCOC(=O)c1c(-c2cccc(C)c2)csc1NC(=O)c1c(-c2ccccc2)noc1C the “activity, negative = inhibition” value was -30%. For Cn1c(=O)n(-c2ccc(Cl)cc2)c(=O)c2c3c(sc21)COC(C)(C)C3, the AC50 was 20 µM (active). For Cc1nc(-c2c(C(F)(F)F)noc2-c2ccc(O)cc2O)cs1, the AC50 was 1.26 µM (active). With O=C(CC(c1ccccc1)c1ccccc1)NCC1CCCO1 (centres undefined) the AC50 was 14.1 µM (active). With CCOC(=O)CNS(=O)(=O)c1cc(-c2nn(C)c(=O)c3ccccc23)ccc1C the AC50 was 3.16 µM (active). With C=CCNc1oc(/C=C/c2ccccc2)nc1C#N the AC50 was 4.47 µM (active). In the case of CSc1nc2ccccc2cc1/C=C(\C#N)c1cccc(Cl)c1, the AC50 is reported as 15.8 µM (active). CCOC(=O)N1CCN(C(=O)CSCc2nc(-c3ccccc3F)oc2C)CC1 was tested, and the AC50 was 31.6 µM (active). For Cc1ccccc1Oc1ncnc2sccc12, the AC50 was 3.55 µM (active). Cc1nc2cnc(N(C)C)nc2n(C2CC2)c1=O was tested, and the “activity, negative = inhibition” value was -29%. In the case of COc1cccc(Nc2ncc3nc(-c4cccs4)c(=O)n(-c4ccccc4)c3n2)c1, the “activity, negative = inhibition” value is reported as 4.9%. With O=C(CN(c1ccccc1)S(=O)(=O)c1ccccc1[N+](=O)[O-])NN=C1CCCCCCC1 the AC50 was 0.794 µM (active). With CCCN(CCC)C(=S)NC(=O)c1ccc(Cl)cc1Cl the AC50 was 2.51 µM (active). For OC[C@@H]1O[C@@H](n2cnc3cncnc32)[C@@H](O)[C@H]1O, the “activity, negative = inhibition” value was -17.6%. Cc1nc2c(C(=O)NCc3ccc4c(c3)OCO4)c[nH]n2c(=O)c1Cc1ccccc1F was tested, and the AC50 was 14.1 µM (active). For COc1ccc(OC)c(C2C(C(=O)Nc3nc4ccccc4s3)=C(C)NC3=C2C(=O)CCC3)c1 (centres undefined), the AC50 was 0.891 µM (active). COc1ccc(CN[C@H](C)C(=O)O)cc1 gave an activity, negative = inhibition of 24.9% [at 11.4 µM]. With CCCC/C=C/C(NC(=O)Oc1cccc(C(F)(F)F)c1)c1ccccc1 (centres undefined) the AC50 was 3.16 µM (active). CCCc1cc(C(=O)Cc2nc3ccccc3s2)c(O)cc1O was tested, and the AC50 was 0.126 µM (active). O=C1C[C@H](c2ccccc2)[C@@H](c2ccc(Br)cc2)O1 was tested, and the AC50 was 0.398 µM (active). Cc1ccccc1-c1ccc2ncnc(NC3CC3)c2c1 was tested, and the AC50 was 1.26 µM (active). With Cc1cccc(C)c1NC(=O)CS(=O)CC(=O)NCCCc1ccccc1 (centres undefined) the “activity, negative = inhibition” value was -22.3%. COc1ccccc1CCn1c(=O)c(-c2cccs2)nc2cncnc21 was tested, and the AC50 was 2 µM (active). With Cc1cc(NC(=O)CSc2n[nH]c(-c3cccs3)n2)no1 the AC50 was 14.1 µM (active). In the case of O=C(c1csnn1)N1CCC2(CC1)CCN(c1ccccc1)CC2, the “activity, negative = inhibition” value is reported as -19.6%. With O=C(O)C1(C(=O)O)CCN(S(=O)(=O)c2ccccc2)CC1 the activity, negative = inhibition was 16.2% [at 11.4 µM].
